# Results published in PubChem BioAssay (NCATS).
# Records with an inconclusive call do not appear. Unmarked numbers belong to inactive results. The source made the active and inactive calls. The call rests on the fitted dose curve; in most records, active means well fitted inhibition curve with a large enough effect; inconclusive means small, poorly fitted or top-dose-only effect; inactive means flat fitted curve, though single readings scatter.
# Key:
# CRL-7250 = normal cell line; experiment: Cytotoxic Profiling of Annotated Libraries Using Quantitative High-Throughput Screening (AID 1296008); conditions: Five cell lines viability, CellTiter-Glo ATP luminescence, 48-72 h; max response: stronger effect = lower value; on max response: on the % scale 0 is the no-effect control and ±100 the full control effect
# Method in brief: (§1)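 Cells exposed to compounds for 48 or 72 hr at 37 degrees Celsius. Viability read as ATP-coupled luminescence with CellTiter-Glo after 10 min at room temperature.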
# HaCat [1] = experiment: as above; conditions: Five cell lines viability, CellTiter-Glo ATP luminescence, 48-72 h; max response: stronger effect = lower value
# Method in brief: as §1
# KB-3-1 = experiment: as above; conditions: Five cell lines viability, CellTiter-Glo ATP luminescence, 48-72 h; max response: stronger effect = lower value
# Method in brief: as §1
# NIH3T3 = experiment: as above; conditions: Five cell lines viability, CellTiter-Glo ATP luminescence, 48-72 h; max response: stronger effect = lower value
# Method in brief: as §1
# HACAT [2] = experiment: qHTS assay to identify novel small-molecules to repurpose for Merkel cell carcinoma treatment (AID 1296009); conditions: MCC and control cell lines, CellTiter-Glo viability, 72 h; at 44.8 µM (top of the series) unless noted
# Method in brief: (§2)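 Dose-response viability screen; 72 hr exposure at 37 degree celsius; CellTiter-Glo added, 10 min room temperature, luminescence read; RLUs scaled between no-cell and DMSO wells.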
# TAB165 = experiment: qHTS profiling for inhibitors of Plasmodium falciparum proliferation (AID 504749); conditions: P. falciparum in erythrocytes, SYBR Green DNA, 72 h; series mostly up to 28.7 µM
# Method in brief: (§3)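 Each compound contacts P. falciparum-infected red blood cells for 72 h at 37 C; lysis buffer (Tris, EDTA, saponin, Triton X, SYBR Green I) is added and fluorescence measured next morning; values normalized to controls.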
# W2 = experiment: as above; conditions: P. falciparum in erythrocytes, SYBR Green DNA, 72 h; series mostly up to 28.7 µM
# Method in brief: as §3
# MCC-26 = experiment: qHTS assay to identify novel small-molecules to repurpose for Merkel cell carcinoma treatment (AID 1296009); conditions: MCC and control cell lines, CellTiter-Glo viability, 72 h
# Method in brief: as §2
# Further: nearly all actives have a fitted effect of over 60% in size.
# Potency means the concentration at half of the fitted maximal effect.
smiles,measurement,setting,value
C=CC(=O)N1CC(N2CCN(C(=O)CNc3cc(C4CC4)c(Cl)cc3O)CC2)C1,outcome,CRL-7250,inactive
same,outcome,HaCat [1],inactive
same,outcome,KB-3-1,inactive
same,outcome,NIH3T3,inactive
same,outcome,HACAT [2],inactive
CN1CCN(c2ccc(-c3cccc(CN4CCOCC4)c3)cc2NC(=O)c2c[nH]c(=O)cc2C(F)(F)F)CC1,max response,CRL-7250,-6.65%
same,outcome,HaCat [1],inactive
same,outcome,KB-3-1,inactive
same,max response,NIH3T3,-7.39%
same,outcome,HACAT [2],inactive
CCOC(=O)N1CCC(N2CCC[C@@H](NC(=O)c3ccccc3C)C2)CC1,max response,CRL-7250,-6.33%
same,outcome,HaCat [1],inactive
same,max response,KB-3-1,8.62%
same,outcome,NIH3T3,inactive
same,outcome,HACAT [2],inactive
O=C(c1ccc(OC(F)F)c(C#Cc2ccccn2)c1)N1Cc2cccnc2C1,max response,CRL-7250,4.31%
same,outcome,HaCat [1],inactive
same,max response,KB-3-1,-1.9%
same,max response,NIH3T3,3.1%
same,outcome,HACAT [2],inactive
C=C1C(=O)OC2CC(C)C(CCC(C)O)=CCC12 (configuration not stated),max response,CRL-7250,-9.97%
same,outcome,HaCat [1],inactive
same,outcome,KB-3-1,inactive
same,max response,NIH3T3,-1.15%
same,outcome,HACAT [2],inactive
CCC/C=C/C(=O)O[C@H]1CC(C)(C)CC2[C@@]13[C@H](O)C[C@]1(C)[C@@]2(CCC2[C@@]4(C)CC[C@H](O[C@@H]5O[C@H](C(=O)O)[C@@H](O)[C@H](O[C@@H]6O[C@H](CO)[C@H](O)[C@H](O)[C@H]6O[C@@H]6O[C@@H](C)[C@H](O)[C@@H](O)[C@H]6O[C@@H]6OC[C@](O)(CO)[C@H]6O)[C@H]5O[C@@H]5O[C@H](CO)[C@H](O)[C@H](O)[C@H]5O)C(C)(C)C4CC[C@]21C)O[C@H]3O (some centres not stated),outcome,CRL-7250,inactive
same,outcome,HaCat [1],inactive
same,outcome,KB-3-1,inactive
same,max response,NIH3T3,3.59%
same,outcome,HACAT [2],inactive [at 9.27 µM]
O=C(Nc1cc(C(F)(F)F)ccc1N1CCCCC1)c1ccncc1,max response,CRL-7250,-7.1%
same,outcome,HaCat [1],inactive
same,max response,KB-3-1,-6.53%
same,max response,NIH3T3,1.75%
same,outcome,HACAT [2],inactive
CC(=O)OC1CC(C)C2(CCC3(CC(=O)OC3O)O2)C2(C)CCCC(C)(C)C12 (configuration not stated),outcome,CRL-7250,inactive
same,outcome,HaCat [1],inactive
same,max response,KB-3-1,0.411%
same,max response,NIH3T3,0.0681%
same,outcome,HACAT [2],inactive [at 17.4 µM]
O=C(NCc1ccc(OC(F)(F)F)cc1)C1c2c(F)cccc2C(=O)N1CCc1ccccn1 (configuration not stated),max response,CRL-7250,-3.88%
same,outcome,HaCat [1],inactive
same,max response,KB-3-1,4.96%
same,max response,NIH3T3,-2.89%
same,outcome,HACAT [2],inactive
COc1ccc([C@H](Cc2ccncc2)c2ccccc2)cc1OC1CCCC1,max response,CRL-7250,-5.35%
same,outcome,HaCat [1],inactive
same,max response,KB-3-1,-4.42%
same,max response,NIH3T3,-22.8%
same,outcome,HACAT [2],inactive
Cc1cc(OCCCS(C)(=O)=O)cc(C)c1-c1cccc(COc2ccc(C3=CC(=O)NS3=O)cc2)c1 (configuration not stated),max response,CRL-7250,3.79%
same,outcome,HaCat [1],inactive
same,max response,KB-3-1,3.57%
same,max response,NIH3T3,-0.311%
same,outcome,HACAT [2],inactive
CC1=C(C(=O)Nc2cc(Cl)ccc2Cl)C(c2ccco2)C2=C(CCCC2=O)N1 (configuration not stated),max response,CRL-7250,-1.05%
same,outcome,HaCat [1],inactive
same,max response,KB-3-1,7.23%
same,max response,NIH3T3,-25.9%
same,outcome,HACAT [2],inactive
C/C=C(/C)C(=O)OC1C=C2C3C(C)C(C)C(OC(=O)C(C)C(C)O)CC3(C)CCC2(C)C2(C)CC(OC(C)=O)C3C(C)(C)C(O)C(=O)CC3(C)C12 (configuration not stated),max response,CRL-7250,0.415%
same,outcome,HaCat [1],inactive
same,max response,KB-3-1,5.54%
same,max response,NIH3T3,-9.86%
same,outcome,HACAT [2],inactive [at 17.4 µM]
COC1C(OC(=O)/C=C/C=C/C=C/C=C/C(=O)O)CCC2(CO2)C1C1(C)OC1CC=C(C)C (configuration not stated),Potency,TAB165,31.6 nM (active)
same,Potency,W2,10.7 nM (active)
CN[C@H]1CC[C@@H](c2ccc(Cl)c(Cl)c2)c2ccccc21,Potency,MCC-26,26.6 µM (active)
CCN(Cc1cc(Nc2nc(C)cn3c(-c4cn[nH]c4)cnc23)sn1)C(C)(C)CO,Potency,CRL-7250,0.0731 µM (active)
same,Potency,HaCat [1],1.46 µM (active)
same,Potency,NIH3T3,0.461 µM (active)
CC(F)(F)CN1CCOc2c(nn(-c3ccccc3Cl)c2-c2ccc(Cl)cc2)C1=O,outcome,CRL-7250,inactive
same,max response,HaCat [1],-16.2%
same,max response,NIH3T3,-14.8%
O=C(NS(=O)(=O)c1ccc(Br)s1)c1ccc(Cl)cc1Cl,max response,CRL-7250,-22.3%
same,max response,HaCat [1],3.71%
same,max response,NIH3T3,-6.08%
Cc1noc(C)c1-c1cc(O)cc(C(O)c2ccccc2)c1 (configuration not stated),Potency,CRL-7250,7.31 µM (active)
same,max response,HaCat [1],-28.1%
same,Potency,NIH3T3,10.3 µM (active)
Cc1ccccc1CN1CCn2c1nc1c(c2=O)CN(Cc2ccccc2)CC1,max response,CRL-7250,1.02%
same,outcome,HaCat [1],inactive
same,max response,KB-3-1,-11.6%
same,outcome,HACAT [2],inactive
Cc1c(OCc2cccc(-c3ccc(C(=O)O)cc3)c2)cc2c(c1C)C(=O)C(C1CCCC1)C2 (configuration not stated),max response,CRL-7250,3.68%
same,max response,HaCat [1],-12%
same,max response,NIH3T3,-4.46%
